Data taken from PubChem BioAssay (EPA / NIEHS).
Inconclusive results are not listed. Where a structure was tested more than once in an assay, its records may differ in their call. Activity calls are given as the source filed them. The calls were made as follows: active = hit-call score of the fitted dose curve at least 0.9, where 1 is the maximum; inconclusive = response in the unintended direction; inactive = score below 0.9.

What follows are molecules tested against rat Somatostatin Receptor (SST), Sstr1 (gene 25033) (UniProt P28646) (assay: NVS_GPCR_rSST: NovaScreen (NVS) G Protein-Coupled Receptor Assay for rat Somatostatin Receptor (SST) (AID 2283314)).
Summary of the method: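 Single-concentration duplicate screen (25 uM), then concentration-response up to 50 uM for chemicals passing a threshold such as 30% inhibition. Membranes came from rat forebrain. Binding was measured 1 h post-dose by filter radiodetection and scintillation, relative to DMSO.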

Chain of rat Somatostatin Receptor (SST), Sstr1 (gene 25033) (P28646 whole entry, looked up): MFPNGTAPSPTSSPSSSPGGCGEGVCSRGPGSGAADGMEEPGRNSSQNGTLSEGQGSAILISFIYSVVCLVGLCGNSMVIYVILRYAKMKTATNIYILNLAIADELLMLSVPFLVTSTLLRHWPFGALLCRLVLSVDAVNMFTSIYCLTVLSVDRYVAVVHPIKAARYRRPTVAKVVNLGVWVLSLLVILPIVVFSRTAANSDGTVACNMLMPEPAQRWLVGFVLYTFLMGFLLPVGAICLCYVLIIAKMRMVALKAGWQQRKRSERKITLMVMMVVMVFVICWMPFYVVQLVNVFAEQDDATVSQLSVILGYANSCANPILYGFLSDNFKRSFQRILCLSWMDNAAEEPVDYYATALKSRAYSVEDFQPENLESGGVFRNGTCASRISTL

Row | SMILES | outcome | AC50
1 | CN(C)C(=S)SSC(=S)N(C)C | inactive | 
2 | CS/C(C)=N/OC(=O)N(C)SN(C)C(=O)O/N=C(\C)SC |  | 17.2 µM (active)
3 | COP(=S)(OC)Oc1nc(Cl)c(Cl)cc1Cl | inactive | 
4 | CCOC(=O)CC(SP(=S)(OC)OC)C(=O)OCC (stereo unspecified) | inactive | 

The molecules below were run against rat Neonicotinoid receptor (NNR), Chrna7 (gene 25302) (UniProt Q05941) (assay: NVS_LGIC_rNNR_BungSens: NovaScreen (NVS) Ligand-Gated Ion Channel Assay for rat Neonicotinoid receptor (NNR) (AID 2283315)).
Summary of the method: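 Rat cortical membrane preparation incubated 2.5 h with tritiated or iodinated radioligand and test chemical. Bound radioactivity was filtered and counted by scintillation, and displacement was analysed against DMSO.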

Chain of rat Neonicotinoid receptor (NNR), Chrna7 (gene 25302) (Q05941 whole entry, looked up): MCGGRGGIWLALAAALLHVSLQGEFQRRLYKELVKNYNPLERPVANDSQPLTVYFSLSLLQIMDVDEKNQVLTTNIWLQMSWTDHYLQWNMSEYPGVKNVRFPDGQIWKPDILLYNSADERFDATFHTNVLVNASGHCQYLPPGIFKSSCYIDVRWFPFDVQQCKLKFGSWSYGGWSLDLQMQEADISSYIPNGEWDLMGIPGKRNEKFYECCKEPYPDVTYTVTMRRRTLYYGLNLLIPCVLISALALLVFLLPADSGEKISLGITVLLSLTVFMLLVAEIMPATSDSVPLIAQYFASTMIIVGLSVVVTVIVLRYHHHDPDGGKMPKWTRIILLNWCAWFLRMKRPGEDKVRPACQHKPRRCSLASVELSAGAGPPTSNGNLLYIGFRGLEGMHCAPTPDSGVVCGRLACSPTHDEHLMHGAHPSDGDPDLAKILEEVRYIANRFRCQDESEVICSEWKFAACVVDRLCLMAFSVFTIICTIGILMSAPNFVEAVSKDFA

Row | SMILES | outcome | AC50
5 | N#CC(CCc1ccc(Cl)cc1)(Cn1cncn1)c1ccccc1 (stereo unspecified) | inactive | 
6 | CNC(=O)ON=CC(C)(C)SC | inactive | 
7 | CCOP(=S)(OCC)SCn1c(=O)oc2cc(Cl)ccc21 | inactive | 
8 | Cc1ccc(-c2c(Cl)nc(C#N)n2S(=O)(=O)N(C)C)cc1 |  | 8.72 µM (active)

These molecules were tested against rat Opioid Receptor, Non-selective Binding, Oprm1 (gene 25601) (UniProt P33535) (assay: NVS_GPCR_rOpiate_NonSelective: NovaScreen (NVS) G Protein-Coupled Receptor Assay for rat Opioid Receptor, Non-selective Binding (AID 2283318)).
Summary of the method: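 Filter-based radioligand displacement using rat forebrain membrane preparations, measured 1.5 h post-dosing. Single-concentration duplicate screen at 25 uM, follow-up in concentration series; activity taken as signal loss relative to DMSO.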

Chain of rat Opioid Receptor, Non-selective Binding, Oprm1 (gene 25601) (P33535 whole entry, looked up): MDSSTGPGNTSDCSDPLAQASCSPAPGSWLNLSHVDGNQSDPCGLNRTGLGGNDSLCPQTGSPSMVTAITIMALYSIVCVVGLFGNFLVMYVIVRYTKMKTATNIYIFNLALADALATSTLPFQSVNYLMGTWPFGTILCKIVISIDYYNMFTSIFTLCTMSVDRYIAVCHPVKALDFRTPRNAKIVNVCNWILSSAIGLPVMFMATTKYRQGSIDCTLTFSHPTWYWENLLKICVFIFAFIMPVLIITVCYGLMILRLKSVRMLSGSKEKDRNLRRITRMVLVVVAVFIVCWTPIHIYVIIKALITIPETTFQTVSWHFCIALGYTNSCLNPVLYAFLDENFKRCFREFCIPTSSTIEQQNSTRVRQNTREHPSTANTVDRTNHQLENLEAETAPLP

Row | SMILES | outcome | AC50
9 | CCCCOC(=O)c1ccccc1C(=O)OCCCC | inactive | 
10 | COc1ccc(C(c2ccc(OC)cc2)C(Cl)(Cl)Cl)cc1 | inactive | 
11 | CS/C(C)=N/OC(=O)N(C)SN(C)C(=O)O/N=C(\C)SC | inactive | 
12 | O=C(Nc1ccccc1)Nc1ccnc(Cl)c1 |  | 32.3 µM (active)
13 | CO/C=C(/C(=O)OC)c1ccccc1Oc1cc(Oc2ccccc2C#N)ncn1 | inactive | 6.66 µM (active)
14 | CCCC1COC(Cn2cncn2)(c2ccc(Cl)cc2Cl)O1 (stereo unspecified) |  | 10.1 µM (active)
15 | C#CCOS(=O)OC1CCCCC1Oc1ccc(C(C)(C)C)cc1 (stereo unspecified) | inactive | 
